The record followed here is PubChem BioAssay AID488922 (Johns Hopkins Ion Channel Center, 2010).

Out of some 310,000 compounds screened, about 3,800 (1.2%) were called active. This is one part of a sample in which actives are shown more often than they occur.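 The calls were made as follows: active = ratio B-score over 3 SD below the library mean, with starting fluorescence within 5 SD of its mean; inactive = the rest, inconclusive results apart.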

Sequence of Potassium channel subfamily K member 9 (Homo sapiens) (Q9NPC2 whole entry, looked up): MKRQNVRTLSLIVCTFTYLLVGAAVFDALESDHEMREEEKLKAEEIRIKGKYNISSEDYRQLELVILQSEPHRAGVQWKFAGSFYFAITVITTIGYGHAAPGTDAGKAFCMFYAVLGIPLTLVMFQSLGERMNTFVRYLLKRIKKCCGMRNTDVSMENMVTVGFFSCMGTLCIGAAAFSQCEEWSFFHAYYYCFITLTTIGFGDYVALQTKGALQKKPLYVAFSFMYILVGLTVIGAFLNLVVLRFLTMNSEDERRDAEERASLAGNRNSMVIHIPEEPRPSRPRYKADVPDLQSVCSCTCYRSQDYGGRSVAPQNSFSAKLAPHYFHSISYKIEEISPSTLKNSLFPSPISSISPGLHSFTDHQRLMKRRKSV

The test concerns the target Potassium channel subfamily K member 9 (Homo sapiens) (UniProt Q9NPC2). Kind of test: KCNK9 potassium channel inhibitors, primary screen, HEK293 cells, thallium flux (AID 488922).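 As to B-score: negative B-score means less thallium flux so channel inhibition.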 The conditions noted are these: HEK293 KCNK9, FluxOR thallium flux fluorescence, at 10 µM; hits give low values.
For `O=C(N/N=C/c1cccnc1)c1cc2ccccc2cc1O`, the B-score result is “inactive”.

Take `COc1ccc(OC)c(-c2csc(-c3cccs3)n2)c1`: the B-score was -11.7 (active).

In the case of `Cc1ccccc1NC(=S)NNC(=O)c1cccc(Br)c1`, the B-score result was “inactive”.

As for `COc1ccc(Cl)cc1NC(=O)COC(=O)C(CC(C)C)N1C(=O)C2CC=CCC2C1=O` (stereo not given), the B-score result is “inactive”.

With `O=C(NCc1ccco1)c1ccc([N+](=O)[O-])cc1Cl`, the B-score entry was “inactive”.

`O=C(COc1ccc(NC(=O)c2ccccc2[N+](=O)[O-])cc1)c1ccc(F)cc1`: the B-score entry is “inactive”.

For the compound `Cc1cc(NC(=O)CSc2nc3cc(Cl)ccc3c(=O)n2Cc2ccco2)no1`, the B-score result is “inactive”.

`CCCc1nc2c(c(=O)c3ccccc3n2C)c(=O)n1-c1cc(C)cc(C)c1`: the B-score entry was “inactive”.

`Cc1cccc2[nH]c(CN(C)C(=O)C3CCC(=O)N(CCc4ccccc4)C3)nc12` (stereo not given): the B-score result is “inactive”.

In the case of `Cc1ccc(S(=O)(=O)N2CCN(C(=O)c3ccc(-n4cncn4)c([N+](=O)[O-])c3)CC2)cc1`, the B-score result was “inactive”.

On to `CCSc1nsc(NC(=O)Nc2cccc(C(C)=O)c2)n1`, for which the B-score result was “inactive”.

Turning to `CC1CCCN(CCCNC(=O)CN2C(=O)COc3ccc(S(=O)(=O)N4CCOCC4)cc32)C1` (stereo not given), the B-score entry is “inactive”.

For the compound `CNC(=S)N/N=C/c1cn(Cc2ccc(C)cc2)c2ccccc12`, the B-score result is “inactive”.

With `COC(=O)c1ccc(C(NC(=O)OCc2ccccc2)/C(F)=C/[C@@H](C)C(=O)O)cc1` (stereo not given in full), the B-score entry is “inactive”.

For `CC1(c2ccccc2)CC(C)(C)N(C(=O)c2cc([N+](=O)[O-])cc([N+](=O)[O-])c2)c2ccccc21` (stereo not given), the B-score entry is “inactive”.

Take `O=C(/C=C/c1cccc(C(F)(F)F)c1)N1CCN(c2ccccn2)CC1`: the B-score entry is “inactive”.

In the case of `Cc1cc(C)cc(C(=O)N2CCN=C2SCc2ccc([N+](=O)[O-])cc2)c1`, the B-score was -7.18 (active).

For the compound `COc1cc(-c2nnc(Cn3cc(C(F)(F)F)ccc3=O)o2)cc(OC)c1OC`, the B-score entry was “inactive”.

On to `CC1CCC(NC(=O)CNC(=O)c2ccc3ccccc3c2)CC1` (stereo not given), for which the B-score result is “inactive”.

Consider `Cc1ccc(SCC2=NNC(=O)C2)cc1`, for which the B-score entry was “inactive”.

On to `COc1cc(NC(=O)Nc2ccc(C)cc2)cc([N+](=O)[O-])c1`, for which the B-score entry is “inactive”.

`C=C(C)CSc1nc(N)c2c3c(sc2n1)CCC3`: the B-score result was “inactive”.

For `CCC(C)(C)n1nnnc1C(c1ccc(OC)c(OC)c1)N1CCN(C(=O)c2ccco2)CC1` (stereo not given), the B-score entry is “inactive”.

As for `COc1ccc2nc(Nc3nc(-c4cc5ccccc5oc4=O)cs3)sc2c1`, the B-score was -6.66 (active).

In the case of `c1ccc(C2=Nc3cccc4cccc(c34)N2)cc1`, the B-score result is “inactive”.

On to `Cc1cccc(N(C)C(=O)CN2C(=O)COc3ccc(S(=O)(=O)N4CCCCCC4)cc32)c1`, for which the B-score was -8.26 (active).

For `CNC(=O)C(=O)N/N=C/c1ccccn1`, the B-score result was “inactive”.

Regarding `Cc1scc(C(=O)NNC(=S)NCc2ccccc2)c1C`, the B-score result is “inactive”.

For the compound `CC(C)(C)n1nnnc1C(c1ccc2ncccc2c1)N1CCSCC1` (stereo not given), the B-score entry was “inactive”.

For the compound `Cc1ccc(-c2csc(N3CCN(c4cc5c(cc4Cl)nc(-c4ccncc4)n5CCOCCO)CC3)n2)cc1`, the B-score result was “inactive”.

Consider `CCCCC(C(=O)NC(C)(C)C)N(Cc1ccccc1)C(=O)c1snc(C(N)=O)c1N` (stereo not given), for which the B-score result is “inactive”.

Regarding `O=C(Oc1ccccc1C(=S)N1CCCCC1)c1cc([N+](=O)[O-])cc([N+](=O)[O-])c1`, the B-score entry was “inactive”.

For the compound `COc1ccc(C)cc1NC(=O)Nc1ccccc1SC`, the B-score result is “inactive”.

As to `O=[N+]([O-])c1ccc2c(c1)Nc1nc3ccccc3nc1N2`, the B-score result is “inactive”.

As to `O=C(C1CCN(C2CCN(Cc3ccc4cc(F)ccc4n3)CC2)CC1)N1CCCC1`, the B-score entry was “inactive”.

For `Cc1ccccc1NC(=O)COc1cccc2c1CCNC2=O`, the B-score result was “inactive”.

For `Cc1ccnc(N2C(=O)c3ccccc3C2Nc2ccc3c(c2)OCCO3)c1` (stereo not given), the B-score entry is “inactive”.

For the compound `CCCOc1ccc2c3c(c(=O)oc2c1OCCC)CCC3`, the B-score was -13.7 (active).

Consider `Cc1cc2ccccn2c1C(=O)c1cccc(S(=O)(=O)N2CCOCC2)c1`, for which the B-score result is “inactive”.

As for `CCOC(=O)c1ccc(S(=O)(=O)N(CCO)Cc2cc3cc(OC)c(OC)cc3[nH]c2=O)cc1`, the B-score result was “inactive”.

Take `O=C(Cn1nnc(N2CCCCC2)n1)c1ccc(Cl)c(Cl)c1`: the B-score entry was “inactive”.

As to `Cn1ccs/c1=N\S(=O)(=O)c1ccc(C(C)(C)C)cc1`, the B-score result was “inactive”.

With `COc1ccc(C(=O)CSc2nc(C)cc(C)n2)cc1[N+](=O)[O-]`, the B-score entry was “inactive”.

As to `CNC(=S)N1N=C(c2ccccc2)CC1c1ccc(Br)cc1` (stereo not given), the B-score entry was “inactive”.

Take `O=C(Nn1c(-c2ccc(Cl)cc2)nc2ccccc2c1=O)c1cccnc1Cl`: the B-score result is “inactive”.

Consider `CN=C1SC(CC(=O)Nc2ccc(C(=O)O)cc2)C(=O)N1C` (stereo not given), for which the B-score result is “inactive”.

As to `COc1cccc(OC)c1C(=O)Nc1sc2c(c1C(N)=O)CCCC2`, the B-score is -11.2 (active).

With `Cc1ccc(C(=O)OCC(=O)N2CC(C)CC(C)C2)cc1S(=O)(=O)N1CCCCC1` (stereo not given), the B-score entry was “inactive”.

`Cc1nonc1NC(=O)c1oc2ccccc2c1C`: the B-score entry is “inactive”.

As to `Cc1nn(C)c(C)c1C(C)NC(=O)c1ccc(OC2CCN(Cc3ccccn3)CC2)cc1` (stereo not given), the B-score result is “inactive”.

On to `Cc1c(CCC(=O)O)c(=O)oc2c(C)c(OCc3ccccc3Cl)ccc12`, for which the B-score result is “inactive”.

Consider `CCc1nnc(NC(=O)CSc2nc(SC)ns2)s1`, for which the B-score entry was “inactive”.

Regarding `Cc1ccc(N2C(=O)C(NC(=O)c3c(F)cccc3F)(C(F)(F)F)C3=C2CC(C)(C)CC3=O)cc1` (stereo not given), the B-score result was “inactive”.

Regarding `N/C(=N\S(=O)(=O)c1ccc(Cl)cc1)N1CCOCC1`, the B-score entry is “inactive”.

For the compound `CCCCCCOC(=O)NCC(O)c1ccccc1` (stereo not given), the B-score entry was “inactive”.

Consider `CCNC(=O)CSc1nc(-c2ccccc2)cs1`, for which the B-score result is “inactive”.

For `COc1ccc(CNc2ncnc3ccccc23)cc1`, the B-score result is “inactive”.

As for `O=C(c1ccc(CSc2ccccc2)cc1)N1CCCCCC1`, the B-score result is “inactive”.

In the case of `CCC/C=C(\CCC)C(NC(=O)Cc1ccccc1)c1ccc(C(=O)OC)cc1` (stereo not given), the B-score was -13.9 (active).

With `O=C(O)CSc1c2c(nc3cc(C(=O)Nc4cccc(C(F)(F)F)c4)ccc13)CCCC2`, the B-score result is “inactive”.

For the compound `Cc1onc(-c2ccccc2Cl)c1C(=O)N(Cc1ccc(N(C)C)cc1)C(C)C`, the B-score entry is “inactive”.

On to `CC(/C=N/NC(=O)c1cc(-c2ccc3ccccc3c2)n[nH]1)=C\c1ccco1`, for which the B-score is -6.63 (active).

For `O=C(c1ccccc1Cl)N(Cc1ccccc1F)N1C(=O)CCCC1=O`, the B-score entry is “inactive”.

For `COc1ccc(C2CC(c3cccs3)=Nc3ccccc3S2)cc1OC` (stereo not given), the B-score was -8.55 (active).

Turning to `CCN(/N=C/c1ccc(N(C)C)cc1)c1nc2ccccc2[nH]1`, the B-score result was “inactive”.

With `O=c1cc(Cl)c2ccccc2n1-c1ccccc1`, the B-score entry is “inactive”.

As to `O=C(COC(=O)c1ccccc1)Nc1ccccc1Sc1ccccc1`, the B-score was -9.75 (active).

As for `CCCC(=O)Nc1ccccc1N1CCN(C(=O)c2ccccc2)CC1`, the B-score entry is “inactive”.

As for `CC1CCCC(NC(=O)c2cccc(N3CCCC3=O)c2)C1C` (stereo not given), the B-score result was “inactive”.

For `CCOC(=O)C1=C(C)N=C2c3ccccc3C(=O)C2C1c1ccc(Br)cc1` (stereo not given), the B-score result is “inactive”.

With `COc1cc(C(O)c2nc3ccccc3n2C)cc(OC)c1OC` (stereo not given), the B-score entry was “inactive”.

Regarding `COc1ccc(Cl)cc1NC(=O)CCN1CCOCC1`, the B-score entry is “inactive”.

As for `Cc1ccc(CCNC(=O)C2CCN(S(=O)(=O)N3CCCC3)CC2)cc1`, the B-score result is “inactive”.

Regarding `COc1cccc(C(O)c2nc3ccccc3n2C)c1` (stereo not given), the B-score result is “inactive”.

In the case of `O=C(Nc1ccc(F)cc1)C1CCCN(S(=O)(=O)c2ccc(-n3cnnn3)cc2)C1` (stereo not given), the B-score result was “inactive”.

Turning to `CCCC(C(=O)n1nc(C)cc1C)C(NS(=O)(=O)c1ccc(C)cc1)c1ccccc1` (stereo not given), the B-score entry is “inactive”.

As to `COc1ccc(C2CC(c3cccs3)=NN2C(=O)CCC(=O)O)cc1OC` (stereo not given), the B-score result is “inactive”.

For `CS(=O)(=O)N(CC(=O)Nc1ccc(Cl)c(Cl)c1)C1CCCCC1`, the B-score was -7.01 (active).

`Cc1n[nH]c(=O)c2c1nnn2Cc1ccc(F)cc1`: the B-score result is “inactive”.

For `O=C(NCc1ccccn1)Nc1ccc(Cl)cc1`, the B-score entry is “inactive”.

As to `Cc1cccc(C(=O)NCc2nnc(SC(C)C(=O)Nc3nnc(C)s3)n2C)c1` (stereo not given), the B-score entry is “inactive”.

Turning to `CC1(c2cccc([N+](=O)[O-])c2)CC(C)(C)N(C(=O)c2ccccc2)c2ccccc21` (stereo not given), the B-score was -7.5 (active).

Consider `Cc1ccc(OCCCn2c(=O)oc3ccccc32)cc1`, for which the B-score result is “inactive”.

Regarding `O=C(Nc1ccc(O)cc1)c1ccc(NC(=O)c2ccco2)cc1`, the B-score entry was “inactive”.

Turning to `Cc1ccc(-c2csc(NCCc3nc4cc(Cl)c(Cl)cc4n3CCOCCO)n2)cc1`, the B-score is -9.6 (active).

For `CN(c1ccccc1)S(=O)(=O)c1cccc(C(=O)NNC(=O)c2ccncc2)c1`, the B-score entry is “inactive”.

With `O=C(Nc1cc(Cl)cc(Cl)c1)C(NCCCO)c1ccccc1` (stereo not given), the B-score is -8.3 (active).

Regarding `CCOC(=O)N1CCC(N(CCOC)C(=O)Nc2ccc(C)c(C)c2)CC1`, the B-score result is “inactive”.

In the case of `CC(C)(C)c1nnc(NC(=O)C2c3ccccc3Oc3ccccc32)s1`, the B-score result was “inactive”.

In the case of `Clc1cccc(-c2nc3nc4ccccc4nc3n2Cc2ccco2)c1`, the B-score was -10.9 (active).

As to `COCCNc1cc(-c2ccccc2)nc2cc(-c3cccc(F)c3)nn12`, the B-score was -9.68 (active).

Consider `Cc1nn(-c2ccccc2)c(Cl)c1/C=N/NC(=O)c1nn(C)cc1[N+](=O)[O-]`, for which the B-score result was “inactive”.

As for `COc1ccc(C)cc1NC(=O)C(Sc1ccccc1)c1ccccc1` (stereo not given), the B-score was -8.19 (active).

In the case of `C[C@H](NC(=O)c1nc[nH]c1C(=O)NCC(=O)OC(C)(C)C)C(=O)OCc1ccccc1`, the B-score result is “inactive”.

For `Cc1ccc(CCN2CC(C(=O)NCCc3ccccc3)CC2=O)cc1` (stereo not given), the B-score result is “inactive”.

On to `Oc1ccc(/C=N/N(Cc2ccccc2)c2ccccc2)cc1`, for which the B-score is -7.55 (active).

Take `O=C(CCc1n[nH]c(=O)[nH]c1=O)N/N=C/c1ccc(Br)o1`: the B-score entry was “inactive”.

Regarding `CC1=NN(c2cccc(Cl)c2)C(=O)C12CC(C)=C(C)CS2` (stereo not given), the B-score was -11.1 (active).

As to `CCc1cccc(C)c1N(C(=O)Cn1c(CO)nc2ccccc21)C(C)COC` (stereo not given), the B-score was -9.35 (active).

With `COc1cc(OC)cc(C(=O)OCC(=O)Nc2sccc2C(N)=O)c1`, the B-score result is “inactive”.
